# Results reported in PubChem BioAssay.
# Activity calls are given as the source filed them.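 Rule for the calls, unless noted: active = fluorescence slope higher than the sample average by over 3 SD (cut at about -0.22 in these data, passing the limit was not always enough); inactive = the rest.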
# How the values were obtained:
# [1] = inhibitors of TNFa-induced NFkB p65 translocation, primary screen, imaging, HUVEC, MLSMR starter and 10KST1 sets (AID 438;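 active = inhibition above 20% together with a positive visual image hit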;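 note: compound added about 3h40 before a 20 min TNFalpha stimulation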;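 for inhibition: signal is the nuclear over cytoplasmic p65 intensity ratio per well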); conditions: HUVEC TNFa-induced p65 nuclear translocation; cell count: measured here: nuclei count (cytotoxicity indicator), at 2.08 µM; inhibition: at 2 µM, stronger effect = higher value, 0% TNFa-plus-vehicle, 100% no-TNFa wells
# [2] = reduction of polyQ htt aggregates in cells – imaging, exon1htt(103Q)mCFP cells, high-content imaging, primary screen (AID 483;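 active = visual image review flags a hit and inhibition of aggregation exceeds 20%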;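 note: compound exposure lasted 3 days before fixation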;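 for nuclei count: percent of the per-plate median nuclei count of sample wells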); conditions: exon1htt(103Q)mCFP cell line, aggregate imaging, at 2 µM; inhibition of aggregation: stronger effect = higher value; nuclei count: measured here: cell count, toxicity
# [3] = endothelial E-selectin expression blockers – imaging, HUVEC, immunofluorescence, MLSMR starter and 10KST1 sets, primary screen (AID 487;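 active = visually confirmed hit in the image check and inhibition above 20%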;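 for inhibition: signal is fraction of cell area covered by stained E-selectin grains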;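 for nuclei count: 100% = median nuclei count of all wells on the same plate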); conditions: HUVEC TNFalpha-induced E-selectin immunofluorescence imaging, at 2 µM; inhibition: stronger effect = higher value; nuclei count: measured here: cell number, toxicity
# [4] = target: Voltage-gated potassium channel subunit beta-2 (Rattus norvegicus) (UniProt P62483); assay: inhibitors of rat Kvbeta2 reductase activity – biochemical, NADPH fluorescence, primary screen (AID 622); conditions: recombinant KvBeta, 4-cyanobenzaldehyde reduction, at 10 µM, stronger effect = higher value;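 note: slope of raw intensity against log time taken from 70 to 1610 s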
# [5] = target: Voltage-gated potassium channel subunit beta-2 (Rattus norvegicus) (UniProt P62483); assay: enhancers of rat Kvbeta2 NADPH turnover – biochemical, NADPH fluorescence, primary screen (AID 623;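 active = NADPH fluorescence slope more negative than the mean of all samples by about 3 SD, 99.7% confidence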;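 note: fluorescence intensity change per second fitted from 20 to 320 s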); conditions: Recombinant KvBeta, NADPH fluorescence decrease slope, 10 min; at 10 µM; stronger effect = lower value
# [6] = target: Alpha-2C adrenergic receptor (Homo sapiens) (UniProt P18825); assay: compounds altering alpha2C-coupled GIRK flux – cell-based, HEK293 alpha2C/GIRK1/2, thallium flux, primary screen (AID 624;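 active = fluorescence slope after compound addition differing from the mean of all screened samples at 99.7% confidence, in either direction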;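 note: slope of fluorescence ratio to pre-addition baseline per second over 15 to 24 s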); conditions: thallium flux BTC fluorescence, at 10 µM, actives lie on both sides
# [7] = blockers of RIG-like receptor reporter activation – cell-based, Sendai virus stimulus, luciferase, 10K MLSCN set, TLR/RLR signaling modifier project, primary screen (AID 602276;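 active = inhibition at or above 50% at 10 µM; inactive = inhibition below 50%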;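 note: firefly luciferase from ISG56 promoter only with Renilla not read in this screen; 0% = Sendai virus plus DMSO and 100% = medium plus DMSO without virus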); conditions: HEK293 RL24 IRF3 luciferase reporter, at 10 µM, stronger effect = higher value
# [8] = TLR3 IRF3 reporter activation blockers – cell-based, poly I:C stimulus, luciferase, 10K MLSCN set, primary screen (AID 602277;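 active = inhibition of the reporter signal at or above 50%; inactive = inhibition below 50%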); conditions: HEK293-TLR3 RL24 IRF3 luciferase reporter, at 10 µM, stronger effect = higher value
# Voltage-gated potassium channel subunit beta-2 (Rattus norvegicus), sequence (P62483 whole entry, looked up): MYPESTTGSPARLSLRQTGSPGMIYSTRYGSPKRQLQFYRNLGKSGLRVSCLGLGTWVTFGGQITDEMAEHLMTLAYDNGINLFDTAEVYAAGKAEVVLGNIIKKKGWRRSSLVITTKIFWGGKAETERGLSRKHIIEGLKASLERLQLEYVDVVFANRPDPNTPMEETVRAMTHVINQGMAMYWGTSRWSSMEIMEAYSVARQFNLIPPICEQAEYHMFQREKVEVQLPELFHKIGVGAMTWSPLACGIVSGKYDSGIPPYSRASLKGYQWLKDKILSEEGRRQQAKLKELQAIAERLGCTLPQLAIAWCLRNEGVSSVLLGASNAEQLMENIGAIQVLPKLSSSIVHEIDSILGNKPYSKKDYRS
# Alpha-2C adrenergic receptor (Homo sapiens), sequence (P18825 whole entry, looked up): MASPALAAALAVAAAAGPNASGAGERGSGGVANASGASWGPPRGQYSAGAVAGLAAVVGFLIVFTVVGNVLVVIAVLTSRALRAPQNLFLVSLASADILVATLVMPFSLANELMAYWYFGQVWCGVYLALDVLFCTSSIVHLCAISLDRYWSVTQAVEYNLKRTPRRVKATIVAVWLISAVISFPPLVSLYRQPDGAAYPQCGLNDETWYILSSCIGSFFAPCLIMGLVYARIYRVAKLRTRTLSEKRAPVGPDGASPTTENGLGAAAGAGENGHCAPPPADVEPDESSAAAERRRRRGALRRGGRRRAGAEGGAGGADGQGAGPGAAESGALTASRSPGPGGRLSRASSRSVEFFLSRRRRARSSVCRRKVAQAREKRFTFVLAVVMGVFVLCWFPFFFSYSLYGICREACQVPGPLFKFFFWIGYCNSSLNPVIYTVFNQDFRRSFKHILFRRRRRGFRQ
Compound,cell count [1],inhibition [1],inhibition of aggregation [2],nuclei count [2] [%],inhibition [3],nuclei count [3] [%],fluorescence slope [4],NADPH fluorescence slope [5],slope [6],inhibition [7],inhibition [8]
O=C(O)[C@@H]1CCCN1c1ncnc2sc3c(c12)CCC3,434,-5.7% (inactive),0.1% (inactive),128,-149% (inactive),247,-0.412 (inactive),-2.3e-05 (inactive),0.00577 (inactive),17.9% (inactive),13.8% (inactive)
Cc1cc(C)c2c(n1)nn1c(N3CCOCC3)cc(C)nc21,503,-6.3% (inactive),5.7% (inactive),81.9,-56.5% (inactive),123,-0.0426 (active),-2.7e-06 (inactive),0.00599 (inactive),2.18% (inactive),3.21% (inactive)
COC(=O)c1cccc(Oc2nc3c(c(=O)n(C)c(=O)n3C)n2C(C)C)c1,668,-5.8% (inactive),3.9% (inactive),102,-55.6% (inactive),106,-0.436 (inactive),-3.6e-05 (inactive),0.00584 (inactive),15% (inactive),28.3% (inactive)
C/C=C(\C)c1nnc(NC(=O)C(C)C)s1,382,-29% (inactive),-12.2% (inactive),98.7,-50.6% (inactive),95.4,-0.474 (inactive),2.8e-06 (inactive),0.00558 (inactive),-13.7% (inactive),-7.26% (inactive)
CC(C)CCNC(=O)C1CCN(C(=O)N(C)C)CC1,556,7% (inactive),13.3% (inactive),53.8,-28.5% (inactive),104,-0.359 (inactive),-4.6e-05 (inactive),0.00555 (inactive),8.09% (inactive),19.5% (inactive)
c1ccc(Cn2nnnc2C(c2cccs2)N2CCSCC2)cc1 (stereo unspecified),482,-10.4% (inactive),-0.3% (inactive),110,-56.7% (inactive),95.9,-0.514 (inactive),-6.4e-05 (inactive),0.00524 (inactive),-6.43% (inactive),14.3% (inactive)
CN1CCN(C(=O)c2ccc(CS(=O)(=O)c3c(Cl)cccc3Cl)o2)CC1,652,-0.5% (inactive),11.9% (inactive),96.9,-24.1% (inactive),137,-0.515 (inactive),-2.9e-05 (inactive),0.00604 (inactive),16.8% (inactive),24.4% (inactive)
COc1ccc(C2/C(=C(/O)c3ccccc3)C(=O)C(=O)N2C)cc1 (stereo unspecified),424,-0.5% (inactive),7.8% (inactive),106,-25.9% (inactive),110,-0.369 (inactive),4.1e-06 (inactive),0.00577 (inactive),14.9% (inactive),37.5% (inactive)
CC1CCN(C(=O)CSc2nnc(Cc3cc(=O)[nH]c(=O)[nH]3)n2-c2ccc(Cl)cc2)CC1,713,-6.3% (inactive),14.9% (inactive),87.4,1.4% (inactive),105,-0.602 (inactive),-8.2e-06 (inactive),0.00679 (inactive),-3.8% (inactive),16.5% (inactive)
COc1cccc(-c2csc(N3CCN(CC(=O)Nc4ccc5c(c4)OCO5)CC3)n2)c1,262,3.1% (inactive),-24.6% (inactive),88.4,-4.3% (inactive),91.2,-0.622 (inactive),-1.3e-05 (inactive),0.00556 (inactive),-45.8% (inactive),-62.6% (inactive)
C=CCn1c(-c2ccccc2)c[nH]c1=S,544,-9.5% (inactive),-9.3% (inactive),112,8.5% (inactive),101,-0.61 (inactive),-4.2e-05 (inactive),0.00665 (inactive),-33.4% (inactive),-112% (inactive)
Fc1cccc(Nc2cc(-n3cccn3)ncn2)c1,553,-8.3% (inactive),-0.2% (inactive),89.5,-65.9% (inactive),109,-0.509 (inactive),-7.2e-05 (inactive),0.00508 (inactive),-32.7% (inactive),-66.1% (inactive)
O=C(CSc1nc2ncccc2[nH]1)Nc1ccc2c(c1)OCCO2,507,1.7% (inactive),10.1% (inactive),87.8,-113% (inactive),177,-0.509 (inactive),2.9e-05 (inactive),0.00643 (inactive),-4.29% (inactive),-22.7% (inactive)
CC(C)CCNC(=O)NC(=O)COc1ccccc1C#N,381,-23.5% (inactive),15.6% (inactive),102,-71.3% (inactive),111,-0.586 (inactive),-8.5e-06 (inactive),0.00627 (inactive),-47.7% (inactive),-112% (inactive)
COc1cc(OC)c(-c2nn3c(C4CCCCC4)nnc3s2)cc1OC,573,7.2% (inactive),1.8% (inactive),109,-115% (inactive),126,-0.412 (inactive),-5.9e-05 (inactive),0.00604 (inactive),12.8% (inactive),16.9% (inactive)
COC(=O)CN(c1ccc(OC)cc1)S(=O)(=O)c1ccc(OC)c(OC)c1,669,-4.7% (inactive),-13% (inactive),106,-81.3% (inactive),139,-0.463 (inactive),-0.000101 (inactive),0.00514 (inactive),10.6% (inactive),23.4% (inactive)
O=C(C1CCCN(S(=O)(=O)c2cccs2)C1)N1CCc2ccccc2C1 (stereo unspecified),668,-3.6% (inactive),-29.8% (inactive),119,-53.2% (inactive),109,-0.586 (inactive),-5.1e-05 (inactive),0.0027 (inactive),13.1% (inactive),14.2% (inactive)
O=C(CSCc1ccccn1)Nc1ccccc1,312,-8% (inactive),21.9% (inactive),95.1,4.8% (inactive),98.8,-0.437 (inactive),-4.9e-05 (inactive),0.00582 (inactive),-30.9% (inactive),-49% (inactive)
CC1CCN(CCn2c(=S)[nH]c3ncccc3c2=O)CC1,508,7.1% (inactive),-13.9% (inactive),115,-9.3% (inactive),105,-0.411 (inactive),-3.5e-05 (inactive),0.00346 (inactive),10.2% (inactive),26.9% (inactive)
COc1ccccc1OCCCCNCCO,493,9.1% (inactive),-4.6% (inactive),103,-80.3% (inactive),130,-0.434 (inactive),-3.7e-05 (inactive),0.00597 (inactive),1.66% (inactive),25.1% (inactive)
COc1ccc(-c2ccc(-c3noc(-c4cccs4)n3)c(OC)n2)cc1,391,6.8% (inactive),20.7% (inactive),95.6,-18.2% (inactive),102,-0.0459 (active),-6.5e-07 (inactive),0.00541 (inactive),-28.9% (inactive),-86.9% (inactive)
C=CCn1c(CC#N)nnc1N1CCOCC1,481,0.7% (inactive),-15% (inactive),116,-92% (inactive),118,-0.487 (inactive),2.7e-05 (inactive),0.00619 (inactive),6.66% (inactive),13.3% (inactive)
CCOc1ccc(-c2cc(C(=O)N3CCN(c4ccccn4)CC3)c3ccccc3n2)cc1,619,7.9% (inactive),-11.8% (inactive),86.4,-19.3% (inactive),111,-0.473 (inactive),-6.7e-06 (inactive),0.00673 (inactive),34% (inactive),-64.8% (inactive)
Cc1cccc2sc(NC(=O)CN(C)S(=O)(=O)c3cccs3)nc12,601,-25.8% (inactive),-7% (inactive),114,-1.7% (inactive),103,-0.432 (inactive),1e-05 (inactive),0.00346 (inactive),-1.84% (inactive),-8.61% (inactive)
COc1cccc(OC)c1OCCCSc1nc(C)cc(=O)[nH]1,402,-1.6% (inactive),1.1% (inactive),108,24.3% (inactive),97.1,-0.422 (inactive),-2.1e-05 (inactive),0.00519 (inactive),-9.76% (inactive),-3.85% (inactive)
CCCCOc1ccc(N(CC(=O)NC2CCCC2)C(=O)CCC(=O)Nc2ccccn2)cc1,582,-1.5% (inactive),-1.9% (inactive),94,-7.6% (inactive),101,-0.416 (inactive),1.8e-06 (inactive),0.00642 (inactive),15.8% (inactive),28.8% (inactive)
